This passage reports outcome and AC50 results from PubChem BioAssay (EPA / NIEHS).

Structures are written as SMILES. Activity calls are given as the source filed them. Rule for the calls: active = hit-call score of the fitted dose curve at least 0.9, where 1 is the maximum; inactive = score below 0.9.

Details in all cases: mRNA level, 48 h; actives raise or lower the signal
Read-out in assay [1]: Cyclin D1 (CCND1), CCND1 (gene 595)
Kind of assay: LTEA_HepaRG_CCND1: Life Technologies and Expression Analysis (LTEA) Assay for Cyclin D1 (CCND1) using HepaRG (AID 2283451).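 For AC50: TaqMan qRT-PCR transcript level normalised to ACTB GAPDH and POLR2A housekeeping genes.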 The essentials:
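HepaRG plated 48 h, medium switched to serum-free induction medium, chemicals added in duplicate (top 100 uM, half-log steps, 0.5% DMSO) for 48 h, cells lysed, RNA measured by TaqMan qRT-PCR.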

Read-out in assay [2]: catalase (CAT), CAT (gene 847)
Put plainly: LTEA_HepaRG_CAT: Life Technologies and Expression Analysis (LTEA) Assay for catalase (CAT) using HepaRG (AID 2283452). In outline:
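Differentiated HepaRG cells in serum-free induction medium were dosed 48 h in duplicate, eight half-log concentrations from 100 uM in 0.5% DMSO. Transcript measured by TaqMan qRT-PCR, normalised to ACTB/GAPDH/POLR2A, fitted bidirectionally against DMSO.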

Read-out in assay [3]: flavin-containing dimethylaniline monooxygenases 3 (FMO3), FMO3 (gene 2328)
Kind of assay: LTEA_HepaRG_FMO3: Life Technologies and Expression Analysis (LTEA) Assay for flavin-containing dimethylaniline monooxygenases 3 (FMO3) using HepaRG (AID 2283453). In outline: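 Differentiated HepaRG cells in serum-free induction medium, exposed 48 h in duplicate to 8 half-log concentrations up to 100 uM in 0.5% DMSO. FMO3 mRNA by qRT-PCR, normalized to ACTB, GAPDH, POLR2A; bidirectional fit vs DMSO.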

Read-out in assay [4]: Cytochrome P450 (CYP1A1), CYP1A1 (gene 1543)
Put plainly: LTEA_HepaRG_CYP1A1: Life Technologies and Expression Analysis (LTEA) Assay for Cytochrome P450 (CYP1A1) using HepaRG (AID 2283454). In outline:
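HepaRG, 48 h post-plating switched to serum-free induction medium; 8-pt conc-response (top 100 uM, half-log, 0.5% DMSO), duplicates, 48 h. Lysis in RLT, TaqMan qRT-PCR for CYP1A1; gain or loss vs DMSO.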

Read-out in assay [5]: CFLAR gene, CFLAR (gene 8837)
Kind of assay: LTEA_HepaRG_CFLAR: Life Technologies and Expression Analysis (LTEA) Assay for CFLAR gene using HepaRG (AID 2283455). The essentials: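 HepaRG cells were plated for 48 h, switched to serum-free induction medium, then exposed in duplicate for 48 h to 8 concentrations (top 100 uM, half-log steps, 0.5% DMSO). CFLAR mRNA was measured by qRT-PCR, normalized to ACTB, GAPDH and POLR2A.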

Read-out in assay [6]: Forkhead box O1 (FOXO1), FOXO1 (gene 2308)
Put plainly: LTEA_HepaRG_FOXO1: Life Technologies and Expression Analysis (LTEA) Assay for Forkhead box O1 (FOXO1) using HepaRG (AID 2283456). In outline: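 Differentiated human HepaRG cells in serum-free induction medium were exposed in duplicate for 48 h to eight half-log concentrations (top 100 uM, 0.5% DMSO). FOXO1 mRNA was measured by TaqMan qRT-PCR, normalised to ACTB, GAPDH and POLR2A, and fitted bidirectionally against DMSO.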

Read-out in assay [7]: growth arrest and DNA damage 45 (GADD45A), GADD45A (gene 1647)
Kind of assay: LTEA_HepaRG_GADD45A: Life Technologies and Expression Analysis (LTEA) Assay for growth arrest and DNA damage 45 (GADD45A) using HepaRG (AID 2283458). The essentials: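 Differentiated HepaRG cells exposed 48 h in serum-free induction medium to 8 concentrations, top 100 uM in half-log steps, 0.5% DMSO. GADD45A mRNA quantified by qRT-PCR, normalized to ACTB, GAPDH and POLR2A; bidirectional fit versus DMSO.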

Read-out in assay [8]: Forkhead box O3 (FOXO3), FOXO3 (gene 2309)
Kind of assay: LTEA_HepaRG_FOXO3: Life Technologies and Expression Analysis (LTEA) Assay for Forkhead box O3 (FOXO3) using HepaRG (AID 2283459). The essentials: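 Differentiated human HepaRG cells in serum-free induction medium were exposed in duplicate for 48 h to eight half-log concentrations up to 100 uM in 0.5% DMSO. FOXO3 mRNA was quantified by qRT-PCR, normalized to ACTB, GAPDH and POLR2A, with bidirectional fitting versus DMSO.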

Read-out in assay [9]: ABC Transporter (ABCB1), ABCB1 (gene 5243)
Kind of assay: LTEA_HepaRG_ABCB1: Life Technologies and Expression Analysis (LTEA) Assay for ABC Transporter (ABCB1) using HepaRG (AID 2283460). In outline:
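Differentiated human HepaRG cells, plated 48 h then switched to serum-free induction medium, were exposed in duplicate to eight half-log concentrations up to 100 uM in 0.5% DMSO for 48 h. ABCB1 mRNA was measured by TaqMan qRT-PCR, normalized to ACTB/GAPDH/POLR2A.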

Read-out in assay [10]: ABC Transporter (ABCC3), ABCC3 (gene 8714)
Put plainly: LTEA_HepaRG_ABCC3: Life Technologies and Expression Analysis (LTEA) Assay for ABC Transporter (ABCC3) using HepaRG (AID 2283462). The essentials: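 Human HepaRG, 48 h dosing, 8-pt half-log series from 100 uM, 0.5% DMSO vehicle, duplicates. ABCC3 mRNA by TaqMan qRT-PCR, housekeeping-normalized; bidirectional curve fit vs DMSO.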

Read-out in assay [11]: ABC Transporter (ABCB11), ABCB11 (gene 8647)
Put plainly: LTEA_HepaRG_ABCB11: Life Technologies and Expression Analysis (LTEA) Assay for ABC Transporter (ABCB11) using HepaRG (AID 2283463). The essentials: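 Differentiated human HepaRG cells were exposed for 48 h in serum-free induction medium to eight half-log concentrations up to 100 uM in 0.5% DMSO. ABCB11 mRNA was quantified by qRT-PCR, normalized to ACTB, GAPDH and POLR2A, and fitted bidirectionally versus DMSO.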

Read-out in assay [12]: ABC Transporter (ABCC2), ABCC2 (gene 1244)
Kind of assay: LTEA_HepaRG_ABCC2: Life Technologies and Expression Analysis (LTEA) Assay for ABC Transporter (ABCC2) using HepaRG (AID 2283464). The essentials:
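HepaRG, 48 h post-plating; serum-free induction medium; cpd 8-pt, 100 uM top, half-log, 0.5% DMSO, duplicate, 48 h. Readout: ABCC2 mRNA by qRT-PCR, norm. ACTB/GAPDH/POLR2A. Bidirectional fit vs DMSO baseline.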

Read-out in assay [13]: Broad substrate specificity ATP-binding cassette transporter ABCG2 (Homo sapiens) (UniProt Q9UNQ0)
Kind of assay: LTEA_HepaRG_ABCG2: Life Technologies and Expression Analysis (LTEA) Assay for ABC Transporter (ABCG2) using HepaRG (AID 2283465). The essentials:
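Differentiated HepaRG cells in serum-free induction medium were exposed for 48 h, in duplicate, to eight half-log concentrations up to 100 uM in 0.5% DMSO. ABCG2 mRNA was measured by TaqMan qRT-PCR, normalized to ACTB, GAPDH and POLR2A, and fitted bidirectionally versus DMSO.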

Read-out in assay [14]: ATP-citrate lyase (ACLY), ACLY (gene 47)
Kind of assay: LTEA_HepaRG_ACLY: Life Technologies and Expression Analysis (LTEA) Assay for ATP-citrate lyase (ACLY) using HepaRG (AID 2283466). The essentials:
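Differentiated human HepaRG cells in serum-free induction medium exposed 48 h, in duplicate, to eight half-log concentrations from 100 uM top in 0.5% DMSO; ACLY mRNA measured by qRT-PCR, normalized to ACTB, GAPDH, POLR2A, fitted bidirectionally versus DMSO.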

Read-out in assay [15]: Bcl-2 (BAD) gene, BAD (gene 572)
Put plainly: LTEA_HepaRG_BAD: Life Technologies and Expression Analysis (LTEA) Assay for Bcl-2 (BAD) gene using HepaRG (AID 2283469). The essentials:
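Differentiated human HepaRG cells in serum-free induction medium were exposed in duplicate for 48 h to eight concentrations (top 100 uM, half-log steps, 0.5% DMSO). BAD mRNA was quantified by qRT-PCR normalised to ACTB, GAPDH and POLR2A, with bidirectional fitting versus DMSO.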

Read-out in assay [16]: Peroxisomal acyl-coenzyme A oxidase 1 (ACOX1) gene, ACOX1 (gene 51)
Kind of assay: LTEA_HepaRG_ACOX1: Life Technologies and Expression Analysis (LTEA) Assay for Peroxisomal acyl-coenzyme A oxidase 1 (ACOX1) gene using HepaRG (AID 2283467). The essentials: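 Differentiated human HepaRG cells were exposed in duplicate for 48 h in serum-free induction medium to eight half-log concentrations up to 100 uM in 0.5% DMSO. ACOX1 mRNA was then quantified by TaqMan qRT-PCR, normalized to ACTB, GAPDH and POLR2A.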

Read-out in assay [17]: Alkaline Phosphatase, Placental (ALPP) gene, ALPP (gene 250)
Kind of assay: LTEA_HepaRG_ALPP: Life Technologies and Expression Analysis (LTEA) Assay for Alkaline Phosphatase, Placental (ALPP) gene using HepaRG (AID 2283468). The essentials:
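HepaRG, 48 h plating then 48 h dosing, serum-free induction medium, 0.5% DMSO. 8 conc, half-log, max 100 uM, duplicates. Endpoint: ALPP transcript by qRT-PCR, housekeeping-normalized; gain or loss fitted vs DMSO.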

Chain of Broad substrate specificity ATP-binding cassette transporter ABCG2 (Homo sapiens) (Q9UNQ0 whole entry, looked up): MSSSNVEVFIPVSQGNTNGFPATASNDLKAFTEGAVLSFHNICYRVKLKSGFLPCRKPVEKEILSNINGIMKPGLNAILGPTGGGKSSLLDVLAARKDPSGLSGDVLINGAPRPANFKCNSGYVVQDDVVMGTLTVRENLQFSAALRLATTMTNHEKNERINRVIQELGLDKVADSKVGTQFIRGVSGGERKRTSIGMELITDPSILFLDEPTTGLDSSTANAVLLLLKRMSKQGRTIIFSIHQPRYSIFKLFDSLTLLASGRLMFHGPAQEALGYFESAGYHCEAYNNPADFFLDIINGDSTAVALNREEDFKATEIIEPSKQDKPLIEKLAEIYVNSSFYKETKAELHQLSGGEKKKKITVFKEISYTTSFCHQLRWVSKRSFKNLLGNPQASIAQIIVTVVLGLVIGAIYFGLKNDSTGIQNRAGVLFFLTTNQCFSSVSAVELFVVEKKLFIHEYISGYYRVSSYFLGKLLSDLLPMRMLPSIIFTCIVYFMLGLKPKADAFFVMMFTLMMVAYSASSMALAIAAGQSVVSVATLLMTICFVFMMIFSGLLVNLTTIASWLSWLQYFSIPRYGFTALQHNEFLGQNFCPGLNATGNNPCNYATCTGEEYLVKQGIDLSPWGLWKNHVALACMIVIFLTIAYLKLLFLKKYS

In general, AC50 refers to the concentration giving half of the maximal activity seen. Take `CC(C)(C)c1ccccc1`: the outcome in assay [1], in assay [2], in assay [3], in [5], in assay [6] and in [7] was inactive. Besides, the outcome in assay [8], in assay [9], in assay [10], in assay [11], in assay [12] and in assay [13] was inactive. Further, the result in assay [14] and in assay [15] was inactive. Further, the AC50 in assay [4] was 50 µM (active).

As for `O=C(O)c1cccnc1`, the call in [1], in assay [2], in assay [3], in assay [4], in [5] and in assay [6] was inactive. Besides, the result in assay [7], in assay [8], in [9], in assay [10], in [11] and in assay [12] was inactive. Further, the outcome in assay [13], in assay [14], in assay [16] and in assay [15] was inactive.

For the compound `O=Cc1ccccc1C=O`, the result in assay [1], in assay [2], in assay [3], in assay [5], in assay [6] and in [7] was inactive. Besides, the result in assay [8], in assay [9], in assay [10], in assay [11], in assay [12] and in [13] was inactive. Moreover, the call in assay [14] and in assay [15] was inactive. In [4], the AC50 was 18.5 µM (active).

For the compound `C=CCc1ccc(OC)c(OC)c1`, the outcome in assay [1], in [3], in assay [4], in [5], in [6] and in assay [8] was inactive. For the same compound, the compound was classed as inactive in assay [9], in [10], in assay [11], in assay [12], in assay [13] and in assay [14]. The half-maximal activity concentration (AC50) in [7] is 9.92 µM (active).

Regarding `O=[Si]=O`, the compound was classed as inactive in assay [1], in [3], in assay [5], in assay [6], in assay [7] and in assay [8]. The call in assay [9], in assay [10], in [11], in [12], in assay [13] and in [14] was inactive. Besides, the compound was called inactive in assay [17] and in assay [15]. The AC50 in assay [4] was 76.6 µM (active).

Turning to `O=C(N[C@@H](c1ccccc1)[C@@H]1CCCCN1)c1cccc(C(F)(F)F)c1Cl`, the AC50 in assay [1] was 16.6 µM (active); in assay [2] it was 56.7 µM (active); in [3], 53.7 µM (active); in assay [5], 77.2 µM (active); in assay [6] it was 75.9 µM (active); in [8], 73.4 µM (active). In addition, the AC50 is 89.9 µM (active) in assay [9]; 12.9 µM (active) in [10]; 24.1 µM (active) in [11]; 78.1 µM (active) in [12]; 11.4 µM (active) in [14]; 74.2 µM (active) in [16]. Besides, the concentration at half-maximal activity (AC50) in assay [17] is 10.8 µM (active). Besides, the compound was classed as inactive in assay [4], in assay [7] and in assay [13].

`CCCCOC(=O)CCCCC(=O)OCCCC`: the result in [1], in [2], in assay [3], in assay [5], in assay [6] and in assay [7] was inactive. The call in assay [8], in [9], in assay [10], in [11], in assay [12] and in assay [13] was inactive. Besides, the outcome in assay [14], in [16] and in assay [17] was inactive. Moreover, the AC50 in assay [4] is 50 µM (active).

With `CN(C)CCCN1c2ccccc2Sc2ccc(Cl)cc21`, the AC50 was 50 µM (active) in [1]; 27.1 µM (active) in [4]; 71.3 µM (active) in assay [5]; 79.2 µM (active) in [6]; 24.7 µM (active) in assay [11]; 89.6 µM (active) in [12]. Also, the compound was classed as inactive in assay [7], in assay [8], in assay [9], in [10], in assay [13] and in [14]. Besides, in [15], the result was inactive.
